Results as given in PubChem BioAssay (Tox21).
Records with an inconclusive call do not appear. Calls of active or inactive are those of the source. Unless noted, calls come from the whole dose curve; as a rule, active = well fitted curve in the direction sought with a large enough effect in the repeat runs; inconclusive = weak or mixed curves; inactive = no such curve, though single readings can be large; an effect the other way counts as inactive or inconclusive.

How the values were obtained:
[1] = qHTS assay to identify small molecule antagonists of the thyroid receptor (TR) signaling pathway - cell viability counter screen (AID 743064); note: nearly all actives have a fitted effect of over 50% in size
Procedure, shortened: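 Compounds were tested on GH3.TRE-Luc cells in the presence of T3 at 1 nM final. Following 23.5 h at 37 °C, cell viability was quantified by CellTiter-Fluor.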

[2] = qHTS assay to identify small molecule antagonists of the thyroid receptor (TR) signaling pathway (AID 743065); note: series mostly up to about 70 µM; nearly all actives have a fitted effect of over 55% in size
Procedure, shortened: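 Antagonism measured as loss of luciferase signal in GH3 cells stably carrying a TRE-luciferase reporter, co-treated with compound and T3 (1 nM final) for 23.5 h at 37 C. Viability was read in the same well by CellTiter-Fluor.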

[3] = tested on: thyroid hormone receptor (rat, GH3 cells); assay: qHTS assay to identify small molecule agonists of the thyroid receptor (TR) signaling pathway (AID 743066; calls by dose curve)
[4] = target: Estrogen receptor (Homo sapiens) (UniProt P03372); assay: qHTS assay to identify small molecule antagonists of the estrogen receptor alpha (ER-alpha) signaling pathway (AID 743069; active = well fitted curve in the direction sought with a large enough effect in the signal ratio in the repeat runs, not every such curve was filed as active; the % refers to the signal ratio)
Procedure, shortened: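 ER-alpha-UAS-bla GripTite HEK293 line; 2% charcoal-stripped FBS overnight; plated, 4 hr 37C/5% CO2; cpd in DMSO + 17beta-estradiol, 18 hr 37C; LiveBLAzer B/G FRET substrate 2 hr RT; fluorescence intensity.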

[5] = qHTS assay to identify small molecule antagonists of the estrogen receptor alpha (ER-alpha) signaling pathway - cell viability counter screen (AID 743074; calls by dose curve;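 note: HEK293 cells carrying ER-alpha-UAS-bla reporter stimulated with 17beta-estradiol; nearly all actives have a fitted effect of over 45% in size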)
[6] = target: Estrogen receptor (Homo sapiens) (UniProt P03372); assay: qHTS assay to identify small molecule agonists of the estrogen receptor alpha (ER-alpha) signaling pathway (AID 743075; calls by dose curve;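 note: HEK293 GripTite cells with ER-alpha and UAS-driven beta-lactamase reporter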)
[7] = qHTS assay to identify small molecule antagonists of the estrogen receptor alpha (ER-alpha) signaling pathway using the BG1 cell line (AID 743080; calls by dose curve; note: series mostly up to about 70 µM; nearly all actives have a fitted effect of over 25% in size)
Procedure, shortened: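 Antagonist mode: compounds in DMSO were pinned onto BG1-Luc-4E2 cells alongside 17beta-estradiol agonist, incubated 21.5 h, and ERE-driven luciferase measured with ONE-Glo. Cytotoxicity was multiplexed using CellTiter-Fluor fluorescence.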

[8] = qHTS assay to identify small molecule antagonists of the estrogen receptor alpha (ER-alpha) signaling pathway using the BG1 cell line - cell viability counter screen (AID 743081);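 note: compound given together with 17beta-estradiol as the ER stimulus; series mostly up to about 70 µM; nearly all actives have a fitted effect of over 45% in size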
Aromatase (Homo sapiens) = Aromatase (Homo sapiens) (UniProt P11511); assay: qHTS assay to identify aromatase inhibitors (AID 743083); note: series mostly up to about 70 µM; nearly all actives have a fitted effect of over 55% in size
[9] = target: Estrogen receptor (Homo sapiens) (UniProt P03372); assay: qHTS assay to identify small molecule agonists of the estrogen receptor alpha (ER-alpha) signaling pathway using the BG1 cell line (AID 743079); note: nearly all actives have a fitted effect of over 20% in size; note: potency is the fitted concentration of half-maximal effect

Measured: Potency

Chain of Estrogen receptor (Homo sapiens) (P03372 whole entry, looked up): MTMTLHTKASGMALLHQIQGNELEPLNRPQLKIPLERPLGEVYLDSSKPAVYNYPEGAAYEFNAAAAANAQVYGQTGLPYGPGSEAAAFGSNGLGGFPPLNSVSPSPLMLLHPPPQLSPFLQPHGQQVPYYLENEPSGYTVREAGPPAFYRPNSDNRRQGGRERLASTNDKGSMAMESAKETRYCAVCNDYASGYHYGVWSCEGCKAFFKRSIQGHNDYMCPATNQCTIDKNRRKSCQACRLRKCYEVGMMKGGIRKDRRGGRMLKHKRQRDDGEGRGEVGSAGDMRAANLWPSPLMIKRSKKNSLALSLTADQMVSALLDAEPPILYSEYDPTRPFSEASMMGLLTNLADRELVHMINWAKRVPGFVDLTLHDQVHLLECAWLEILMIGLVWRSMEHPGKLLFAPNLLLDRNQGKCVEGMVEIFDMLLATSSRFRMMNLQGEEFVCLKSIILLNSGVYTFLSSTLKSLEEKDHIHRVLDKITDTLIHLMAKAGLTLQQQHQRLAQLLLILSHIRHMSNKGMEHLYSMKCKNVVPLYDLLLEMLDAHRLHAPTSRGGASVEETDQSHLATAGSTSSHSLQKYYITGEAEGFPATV
Chain of Aromatase (Homo sapiens) (P11511 whole entry, looked up): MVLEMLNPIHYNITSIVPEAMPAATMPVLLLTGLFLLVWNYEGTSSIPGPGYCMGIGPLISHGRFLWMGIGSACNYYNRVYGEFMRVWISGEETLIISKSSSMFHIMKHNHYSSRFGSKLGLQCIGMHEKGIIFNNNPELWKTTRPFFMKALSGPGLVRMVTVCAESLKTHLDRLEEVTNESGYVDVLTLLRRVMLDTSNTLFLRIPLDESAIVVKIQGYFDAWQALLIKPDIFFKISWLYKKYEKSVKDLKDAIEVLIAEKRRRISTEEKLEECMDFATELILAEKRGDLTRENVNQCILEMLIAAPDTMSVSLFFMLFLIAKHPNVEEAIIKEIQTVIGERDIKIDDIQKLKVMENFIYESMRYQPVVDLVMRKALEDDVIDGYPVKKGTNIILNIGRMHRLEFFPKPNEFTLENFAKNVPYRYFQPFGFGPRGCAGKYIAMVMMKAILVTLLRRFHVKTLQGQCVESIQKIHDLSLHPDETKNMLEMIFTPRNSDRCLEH

O=C(O)/C=C(\CC(=O)O)C(=O)O
not listed: [9]
inactive: all other assays above

CN(C)CCc1c[nH]c2ccc(C[C@H]3COC(=O)N3)cc12
not listed: [5]
inactive: all other assays above

C[C@@H](CN1CC(=O)NC(=O)C1)N1CC(=O)NC(=O)C1
inactive: all assays above

NNC(=O)CCCCC(=O)NN
not listed: [8]
inactive: all other assays above

N#CC1(N)CCCCC1
not listed: [4]
inactive: all other assays above

Cc1ccc2cccnc2c1
inactive: all assays above

COC(=O)c1ccc(C(=O)O)cc1
inactive: all assays above

CC(=O)c1ccc2ccc3ccccc3c2c1
active: [9] 8.58 µM
not listed: [7]
inactive: all other assays above

N=C(N)N1CCc2ccccc2C1
not listed: [4] | [6] | [9]
inactive: all other assays above

CCOC(=O)[C@H](CCc1ccccc1)N[C@H]1CS[C@H](c2cccs2)CN(CC(=O)O)C1=O
inactive: all assays above

CCCCCCCCCCCCCC(=O)OCC
inactive: all assays above

CCC(C)SSC(C)CC (stereo unspecified)
not listed: [4]
inactive: all other assays above

C/C(Cl)=C/CCl
not listed: [4] | [7] | [9]
inactive: all other assays above

O=C(O)COc1ccc2ccccc2c1
inactive: all assays above

Cc1nnc(C(=O)NC(C)(C)c2nc(C(=O)NCc3ccc(F)cc3)c(O)c(=O)n2C)o1
inactive: [1] | [2] | [3] | [5] | [8]

Cc1ccc(S(=O)(=O)NC(=O)NN2CC3CCCC3C2)cc1 (stereo unspecified)
inactive: all assays above

Cc1ccc(Br)cc1
inactive: all assays above

COCc1nnc(-c2ccc[n+]([O-])c2)n1-c1c(Cl)c(Cl)cc2[nH]c(=O)c(=O)[nH]c12
not listed: [9]
inactive: all other assays above

CCCC(=O)C(CC)Sc1ccoc1C (stereo unspecified)
inactive: all assays above

CC(C)(C)OC(=O)c1ccccc1C(=O)O
inactive: all assays above

CC[C@@]1(c2ccccc2)NC(=O)N(C)C1=O
inactive: all assays above

OCCC(F)(F)C(F)(F)C(F)(F)C(F)(F)C(F)(F)C(F)(F)F
not listed: [2]
inactive: all other assays above
